Data taken from PubChem BioAssay (Tox21).
Records with an inconclusive call do not appear. The source made the active and inactive calls. Unless noted, calls follow the shape of the dose curve; as a rule, active = well fitted curve in the direction sought with a large enough effect in the repeat runs; inconclusive = weak or mixed curves; inactive = no such curve, though single readings can be large; an effect the other way counts as inactive or inconclusive.

How the values were obtained:
[1] = target: Bile acid receptor (Homo sapiens) (UniProt Q96RI1); experiment: qHTS assay to identify small molecule antagonists of the farnesoid-X-receptor (FXR) signaling pathway (AID 743217; active = well fitted inhibition curve with a large enough effect in the signal ratio in the repeat runs, not every such curve was filed as active; the % refers to the signal ratio)
Sequence of Bile acid receptor (Homo sapiens) (Q96RI1 whole entry, looked up): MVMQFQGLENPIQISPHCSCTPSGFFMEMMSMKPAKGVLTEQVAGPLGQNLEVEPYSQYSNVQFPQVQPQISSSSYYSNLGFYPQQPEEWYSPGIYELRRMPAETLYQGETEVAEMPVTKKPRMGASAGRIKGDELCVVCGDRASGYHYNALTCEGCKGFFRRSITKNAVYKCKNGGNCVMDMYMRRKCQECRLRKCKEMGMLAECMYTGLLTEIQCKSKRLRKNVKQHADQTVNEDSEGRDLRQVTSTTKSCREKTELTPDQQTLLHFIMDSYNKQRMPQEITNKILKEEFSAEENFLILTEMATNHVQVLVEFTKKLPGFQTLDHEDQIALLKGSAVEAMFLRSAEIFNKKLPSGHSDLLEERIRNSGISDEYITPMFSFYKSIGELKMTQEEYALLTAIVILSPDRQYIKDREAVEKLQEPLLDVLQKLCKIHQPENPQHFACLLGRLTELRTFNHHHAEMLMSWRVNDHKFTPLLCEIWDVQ
Method in brief: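 Antagonist mode: chenodeoxycholic acid at 50 uM final stimulates a UAS-driven beta-lactamase reporter in HEK 293T FXR-bla cells during 16 h, 37C compound exposure. Read-out is FRET substrate fluorescence after 2 h at room temperature.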

[2] = qHTS assay to identify small molecule agonists of the farnesoid-X-receptor (FXR) signaling pathway - cell viability counter screen (AID 743218); also: nearly all actives have a fitted effect of over 45% in size
Method in brief: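 Viability counter screen in the same wells: CellTiter-Glo luminescence, 30 min room-temperature incubation, measured after the beta-lactamase read. Cells were GeneBLAzer FXR-UAS-bla HEK 293T, compound-treated 16 h at 37C.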

[3] = target: Bile acid receptor (Homo sapiens) (UniProt Q96RI1); experiment: qHTS assay to identify small molecule agonists of the farnesoid-X-receptor (FXR) signaling pathway (AID 743220; active = well fitted activation curve with a large enough effect in the signal ratio in the repeat runs, not every such curve was filed as active; the % refers to the signal ratio)
Method in brief: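 FXR-UAS-bla HEK 293T cells carrying a UAS-driven beta-lactamase reporter were plated for 5 h at 37C/5% CO2, then exposed to DMSO-dissolved Tox21 10K compounds for 16 h at 37C. A LiveBLAzer B/G FRET substrate was loaded for 2 h at room temperature before fluorescence reading.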

[4] = qHTS assay to identify small molecule antagonists of the farnesoid-X-receptor (FXR) signaling pathway - cell viability counter screen (AID 743221; active = well fitted cell-killing curve with a large enough effect in the repeat runs, not every such curve was filed as active; also: nearly all actives have a fitted effect of over 50% in size)
Method in brief: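 Quantitative HTS of the Tox21 10K library run in parallel with the beta-lactamase reporter read. HEK 293T cells carrying a UAS-driven bla reporter got compound and 50 uM CDCA (final) for 16 h; ATP-based luminescence followed.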

[5] = target: Vitamin D3 receptor (Homo sapiens) (UniProt P11473); experiment: qHTS assay to identify small molecule agonists of the vitamin D receptor (VDR) signaling pathway (AID 743222; calls by dose curve)
Sequence of Vitamin D3 receptor (Homo sapiens) (P11473 whole entry, looked up): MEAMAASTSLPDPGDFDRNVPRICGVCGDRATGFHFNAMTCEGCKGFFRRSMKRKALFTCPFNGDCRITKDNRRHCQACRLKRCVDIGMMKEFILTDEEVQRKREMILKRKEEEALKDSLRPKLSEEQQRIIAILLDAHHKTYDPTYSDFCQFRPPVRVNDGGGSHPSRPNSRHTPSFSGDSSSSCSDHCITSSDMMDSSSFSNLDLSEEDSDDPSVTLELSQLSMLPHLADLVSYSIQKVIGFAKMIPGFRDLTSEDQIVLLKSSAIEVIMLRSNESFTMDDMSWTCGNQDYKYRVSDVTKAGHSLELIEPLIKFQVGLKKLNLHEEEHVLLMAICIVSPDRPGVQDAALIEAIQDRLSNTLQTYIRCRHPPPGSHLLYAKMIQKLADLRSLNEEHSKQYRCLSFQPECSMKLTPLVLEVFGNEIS
Method in brief: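 Agonist mode, beta-lactamase reporter: fluorescence from LiveBLAzer B/G FRET substrate (2 h, room temperature) read after 16 h compound treatment at 37 C of VDR-bla cells, which were pre-incubated 4 h after seeding.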

[6] = target: Vitamin D3 receptor (Homo sapiens) (UniProt P11473); experiment: qHTS assay to identify small molecule antagonists of the vitamin D receptor (VDR) signaling pathway (AID 743223; active = well fitted inhibition curve with a large enough effect in the signal ratio in the repeat runs, not every such curve was filed as active; the % refers to the signal ratio)
Method in brief: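 Fluorescence from LiveBLAzer B/G FRET substrate, read after 2 h at room temperature, reflects beta-lactamase reporter activity in VDR-bla cells treated 16 h at 37C with compounds and agonist 1alpha,25-dihydroxyvitamin D3 (3 nM final).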

[7] = qHTS assay to identify small molecule agonists of the vitamin D receptor (VDR) signaling pathway - cell viability counter screen (AID 743224); also: series mostly up to about 63 µM; nearly all actives have a fitted effect of over 50% in size
Method in brief: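 Counter screen run in the same wells as the VDR-bla reporter assay: CellTiter-Glo luminescence, 30 min at room temperature, after 16 h compound treatment at 37C of cells pre-plated for 4 h.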

[8] = qHTS assay to identify small molecule antagonists of the vitamin D receptor (VDR) signaling pathway - cell viability counter screen (AID 743225); also: nearly all actives have a fitted effect of over 50% in size
Method in brief: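 Cells (VDR-UAS-bla HEK 293T) are plated, rested 4 h at 37C, dosed with compound and 3 nM final 1-alpha,25-dihydroxy vitamin D3, and incubated 16 h. Viability is taken from CellTiter-Glo luminescence in the reporter wells.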

[9] = qHTS assay to identify small molecule agonists of the endoplasmic reticulum stress response signaling pathway (AID 1159516; active = well fitted activation curve with a large enough effect in the signal ratio in the repeat runs, not every such curve was filed as active; the % refers to the signal ratio)
Method in brief: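 Ratiometric FRET readout (405 nm excitation; 460 and 530 nm emission) of a beta-lactamase gene driven by the ER stress response element, after 2 hr substrate loading. HeLa ESRE-bla cells were seeded overnight and treated with compounds for only 5 hr at 37 C.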

[10] = qHTS assay to identify small molecule agonists of the endoplasmic reticulum stress response signaling pathway - cell viability counter screen (AID 1159517; calls by dose curve; also: series mostly up to about 61 µM; nearly all actives have a fitted effect of over 50% in size)
Method in brief: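 After overnight attachment, ESRE-bla HeLa cells were treated with Tox21 library compounds for 5 hr. CellTiter-Glo luminescence, read 30 min post-addition at room temperature, reported viability.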

[11] = qHTS assay to identify small molecule antagonists of the retinoid-related orphan receptor gamma (ROR-gamma) signaling pathway - cell viability counter screen (AID 1159520); also: nearly all actives have a fitted effect of over 50% in size
Method in brief: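 Cytotoxicity was read from cellular ATP (CellTiter-Glo luminescence) after 16 hr at 37 C with 1 uM doxycycline induction. The inducer was added 2 hr after compound transfer to Tet-on ROR gamma CHO cells.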

[12] = target: Nuclear receptor ROR-gamma (Homo sapiens) (UniProt P51449); experiment: qHTS assay to identify small molecule antagonists of the retinoid-related orphan receptor gamma (ROR-gamma) signaling pathway (AID 1159521)
Method in brief: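 RORγ antagonism is scored from reduced reporter luminescence in Tet-on CHO cells. Induction used 1 uM final doxycycline hyclate for 16 h at 37 C, following a 2 h compound exposure.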

[13] = qHTS assay to identify small molecule agonists of the AP-1 signaling pathway (AID 1159526; calls by dose curve)
[14] = qHTS assay to identify small molecule agonists of the peroxisome proliferator-activated receptor delta (PPARd) signaling pathway - cell viability counter screen (AID 743211); also: nearly all actives have a fitted effect of over 55% in size
Method in brief: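 Viability of GeneBLAzer PPARd UAS-bla HEK293H cells was assessed after 17 h compound incubation at 37C, using CellTiter-Glo reagent added after the reporter read and luminescence recorded 30 min later.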

[15] = target: Peroxisome proliferator-activated receptor delta (Homo sapiens) (UniProt Q03181); experiment: qHTS assay to identify small molecule agonists of the peroxisome proliferator-activated receptor delta (PPARd) signaling pathway (AID 743212; calls by dose curve;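 also: HEK293H cells with PPARd UAS beta-lactamase reporter GeneBLAzer system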)
Sequence of Peroxisome proliferator-activated receptor delta (Homo sapiens) (Q03181 whole entry, looked up): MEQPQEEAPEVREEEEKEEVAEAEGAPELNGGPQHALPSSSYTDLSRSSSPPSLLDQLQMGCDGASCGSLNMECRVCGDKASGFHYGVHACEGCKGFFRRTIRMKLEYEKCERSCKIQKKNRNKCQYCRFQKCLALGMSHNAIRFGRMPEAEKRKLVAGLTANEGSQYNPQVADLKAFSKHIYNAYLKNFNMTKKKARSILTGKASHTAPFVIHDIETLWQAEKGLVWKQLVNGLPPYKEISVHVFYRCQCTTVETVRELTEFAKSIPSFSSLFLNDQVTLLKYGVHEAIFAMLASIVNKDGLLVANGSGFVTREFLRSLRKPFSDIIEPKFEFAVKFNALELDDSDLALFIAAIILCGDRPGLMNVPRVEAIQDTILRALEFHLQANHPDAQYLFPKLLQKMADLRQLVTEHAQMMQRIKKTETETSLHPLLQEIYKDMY
Method in brief: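 Steps: seed PPARd-bla HEK293H cells; incubate 5 h, 37 C, 5% CO2; add compounds in DMSO; incubate, 37 C; add LiveBLAzer B/G FRET substrate; hold 2 h at room temperature; measure fluorescence.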

[16] = qHTS assay to identify small molecule antagonists of the peroxisome proliferator-activated receptor delta (PPARd) signaling pathway - cell viability counter screen (AID 743213); also: nearly all actives have a fitted effect of over 50% in size
Method in brief: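 CellTiter-Glo was added to PPARd-bla HEK293H wells following 17 h compound treatment in the presence of 300 nM L165041. Luminescence was recorded after 30 min at room temperature.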

[17] = target: Peroxisome proliferator-activated receptor delta (Homo sapiens) (UniProt Q03181); experiment: qHTS assay to identify small molecule antagonists of the peroxisome proliferator-activated receptor delta (PPARd) signaling pathway (AID 743215; active = well fitted inhibition curve with a large enough effect in the signal ratio in the repeat runs, not every such curve was filed as active; the % refers to the signal ratio;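 also: cells stimulated with agonist L165041 at 300 nM final during compound exposure; series mostly up to about 62 µM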)
Method in brief: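 Agonist L165041 (300 nM final) added with compound to PPARd-bla HEK293H UAS-bla reporter cells; 17 h incubation at 37 C. Read-out: LiveBLAzer FRET substrate, 2 h at room temperature, fluorescence intensity.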

[18] = qHTS assay to identify small molecule agonists of the AP-1 signaling pathway - cell viability counter screen (AID 1159525; calls by dose curve; also: nearly all actives have a fitted effect of over 55% in size)
Method in brief: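 Intracellular ATP by Cell Titer Glo luminescence (30 min, RT) in the same ME-180 AP-1-bla wells after the 5 h compound exposure at 37 °C. Normalised to tetra n-octyl ammonium bromide and DMSO controls.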

[19] = qHTS assay to identify small molecule agonists of the NFkB signaling pathway - cell viability counter screen (AID 1159515; calls by dose curve; also: series mostly up to about 61 µM; nearly all actives have a fitted effect of over 55% in size)
Method in brief: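 Read by CellTiter-Glo luminescence (30 min, room temperature) in the wells also used for the beta-lactamase FRET read. ME-180 NFkB-bla cells at 2,000 per well were plated overnight, then exposed to compound for 5 hr at 37 C.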

Measured: Potency

OCCBr
not listed: [14] | [15] | [16] | [17] | [18] | [19]
inactive: all other assays above

CNC(=O)Oc1ccc(N(C)C)c(C)c1
not listed: [5] | [6] | [19]
inactive: all other assays above

O=[N+]([O-])c1cccc2cccnc12
not listed: [2] | [14]
inactive: all other assays above

CC(CC(C#N)(c1ccccc1)c1ccccc1)N(C)C (stereo not drawn)
not listed: [2] | [5] | [13] | [14] | [16] | [18]
inactive: all other assays above

O=C(O)C(Br)CBr (stereo not drawn)
not listed: [1] | [2] | [3] | [5] | [6] | [13] | [15] | [18]
inactive: all other assays above

CCC(=O)c1ccccc1
not listed: [16] | [18]
inactive: all other assays above

COC(=O)COc1ccc(Cl)cc1Cl
not listed: [1] | [3] | [4] | [16] | [18]
inactive: all other assays above

c1cc2c(c(N3CCNCC3)c1)OCCO2
not listed: [1] | [3] | [7] | [8] | [14] | [18]
inactive: all other assays above

Cc1ncc2n1-c1ccc(Cl)cc1C(c1ccccc1F)=NC2
not listed: [1] | [3] | [5] | [15] | [17]
inactive: all other assays above

N#Cc1c(Cl)cccc1Cl
not listed: [1] | [2] | [3] | [5] | [6] | [16]
inactive: all other assays above

CC(C(O)c1ccccc1)N(C)C/C=C/c1ccccc1 (stereo not drawn)
not listed: [1] | [3] | [8] | [13] | [14] | [15] | [17] | [18]
inactive: all other assays above

O=C(O)c1ccc2[nH]cc(CCCCN3CC=C(c4ccccc4)CC3)c2c1
not listed: [1] | [3] | [8] | [18] | [19]
inactive: all other assays above

O=C(N[C@H]1CN2CCC1CC2)c1cc2ccoc2cn1
not listed: [1] | [3] | [5] | [6] | [17]
inactive: all other assays above

O=[N+]([O-])c1cccc(O)c1
not listed: [2] | [7] | [14] | [16] | [18] | [19]
inactive: all other assays above
